# Experimental data reported in PubChem BioAssay.
# Active and inactive are the calls of the source.
# What was measured:
# [1] = system: PRMT1 (protein arginine N-methyltransferase 1); assay: PRMT1 binders on small-molecule microarrays, primary screen, biochemical, small-molecule microarray, 635 nm fluorescence (AID 1088); settings: small-molecule microarray binding, higher = more signal;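 further: binding of Prmt1 protein to compounds spotted on small-molecule microarray slides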
# [2] = yeast growth modulation, basal conditions, primary screen, YJM789 clinical isolate, OD600, 24 h (AID 1089);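 further: growth of clinical yeast isolate S. cerevisiae YJM 789 seeded 1000 cells per well; test concentration not given here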; settings: S. cerevisiae YJM789 growth, higher = more signal, called active from +8 up or from −8 down
# [3] = fission yeast growth modulation, primary screen, strain 972, OD600, 24 h, no modulator (AID 1090);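 further: basal condition with compound alone and no growth modifier present; test concentration not given here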; settings: S. pombe 972 growth, higher = more signal, called active from +8 up or from −8 down
# [4] = S. cerevisiae growth modulation with rapamycin, primary screen, strain BY4716, OD600, 96 h (AID 1091); settings: higher = more signal, called active from +8 up or from −8 down; further: test concentration not given here
# [5] = molecular target: Torsin-1A-interacting protein 2 (Homo sapiens) (UniProt Q8NFQ8); assay: LULL1 binders on small-molecule microarray, primary screen, cell lysate, human LULL1 lysate, 635/667 nm fluorescence (AID 1092); settings: hLULL1 lysate binding, 635 nm fluorescence, higher = more signal;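 further: probe is lysate of COS7 cells overexpressing human LULL1; score merges per-feature 667 nm fluorescence with signal-to-noise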
# [6] = E. coli growth modulation, two-sided OD650, primary screen, E. coli filamentation project, strain DRC41, 24 h (AID 1093); settings: OD650, 24 h, higher = more signal, called active from +8 up or from −8 down;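 further: MC1000 strain lacking acrAB efflux and sulA so SOS filamentation is blocked; test concentration not given here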
# [7] = small-molecule microarray binders of probe aLefty2, primary screen, biochemical, biotinylated probe, 635/667 nm fluorescence (AID 1094); settings: higher = more signal;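 further: score merges spot fluorescence near 667 nm with spot signal-to-noise ratio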
# [8] = system: Noggin (protein binding on small-molecule microarray); assay: Noggin binders on small-molecule microarray, primary screen, biochemical, 635/667 nm fluorescence (AID 1095); settings: 635 nm fluorescence, higher = more signal;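 further: score merges 667 nm feature fluorescence with signal to noise over triplicate slides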
# [9] = molecular target: Neurogenic locus notch homolog protein 3 (Homo sapiens) (UniProt Q9UM47); assay: NOTCH3 binders on small-molecule microarray, primary screen, biochemical, 635/667 nm fluorescence (AID 1096); settings: NOTCH3 binding, 635 nm fluorescence, higher = more signal
# [10] = small-molecule microarray binders of probe aEGFR, primary screen, biochemical, biotinylated probe, 635/667 nm fluorescence (AID 1097); settings: higher = more signal;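 further: probe is a biotinylated anti-EGFR antibody binding compounds printed on slides; score combines fluorescence near 667 nm and signal to noise of each spot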
# [11] = system: Plasmodium falciparum Sir2 (PF13_0152, Sir2A); assay: pfSir2 binders on small-molecule microarrays, primary screen, biochemical, small-molecule microarray, 635 nm fluorescence (AID 1098); settings: small-molecule microarray binding, fluorescence 635 nm; higher = more signal;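 further: score merges spot fluorescence intensity with its signal-to-noise ratio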
# [12] = small-molecule microarray binders of probe aDKK1, primary screen, biochemical, biotinylated probe, 635/667 nm fluorescence (AID 1099); settings: higher = more signal;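 further: score merges 667nm spot fluorescence with signal to noise across triplicate slides; reference of the scale not given here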
# [13] = small-molecule microarray binders of probe aCHRDL2, primary screen, biochemical, biotinylated probe, 635/667 nm fluorescence (AID 1100); settings: higher = more signal
# [14] = splicing luciferase reporter signal modulators, primary screen, spliceosome inhibition project, cell-based, HEK293, splice +/- reporter (AID 1101); settings: luminescence, 24 h, higher = more signal, called active from +8 up or from −8 down;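 further: HEK293 cells carrying a splicing-competent luciferase reporter gene; test concentration not given here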
# [15] = molecular target: Fibroblast growth factor 10 (Homo sapiens) (UniProt O15520); assay: FGF10 binders on small-molecule microarrays, primary screen, biochemical, small-molecule microarray, 635 nm fluorescence (AID 1102); settings: FGF10 binding, fluorescence 635 nm, higher = more signal
# [16] = system: glycogen synthase kinase-3 (GSK3A per assay name; protocol says GSK3B); assay: GSK3 binders on small-molecule microarrays, primary screen, biochemical, small-molecule microarray, 635 nm fluorescence, GSK3A (AID 1103); settings: small-molecule microarray binding, fluorescence 635 nm; higher = more signal; further: the record names both GSK3A and GSK3B
# [17] = molecular target: Epidermal growth factor receptor (Homo sapiens) (UniProt P00533); assay: EGFR binders on small-molecule microarrays, primary screen, biochemical, small-molecule microarray, 635 nm fluorescence (AID 1104); settings: EGFR binding, higher = more signal;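 further: score merges 667 nm emission intensity with spot signal to noise over triplicate slides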
# [18] = molecular target: Follistatin-related protein 3 (Homo sapiens) (UniProt O95633); assay: FSTL3 binders on small-molecule microarrays, primary screen, biochemical, small-molecule microarray, 635 nm fluorescence (AID 1105); settings: FSTL3 binding, higher = more signal;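 further: score merges emission near 667 nm and signal to noise per printed spot across three slides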
# [19] = molecular target: Dickkopf-related protein 1 (Homo sapiens) (UniProt O94907); assay: DKK1 binders on small-molecule microarrays, primary screen, biochemical, small-molecule microarray, 635 nm fluorescence scan (AID 1106); settings: DKK1 binding, higher = more signal;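 further: score merges emission near 667 nm with signal to noise over three replicate slides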
# [20] = system: Inhibin beta A chain (activin A); assay: INHBA (activin A) binders on microarrays, primary screen, biochemical, small-molecule microarray, 635 nm fluorescence scan (AID 1107); settings: small-molecule microarray binding, higher = more signal;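 further: mouse activin A protein probed at 4.33 µg/mL on printed slides; score merges bound-protein fluorescence near 667 nm with spot signal-to-noise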
# Sequence of Torsin-1A-interacting protein 2 (Homo sapiens) (Q8NFQ8 whole entry, looked up): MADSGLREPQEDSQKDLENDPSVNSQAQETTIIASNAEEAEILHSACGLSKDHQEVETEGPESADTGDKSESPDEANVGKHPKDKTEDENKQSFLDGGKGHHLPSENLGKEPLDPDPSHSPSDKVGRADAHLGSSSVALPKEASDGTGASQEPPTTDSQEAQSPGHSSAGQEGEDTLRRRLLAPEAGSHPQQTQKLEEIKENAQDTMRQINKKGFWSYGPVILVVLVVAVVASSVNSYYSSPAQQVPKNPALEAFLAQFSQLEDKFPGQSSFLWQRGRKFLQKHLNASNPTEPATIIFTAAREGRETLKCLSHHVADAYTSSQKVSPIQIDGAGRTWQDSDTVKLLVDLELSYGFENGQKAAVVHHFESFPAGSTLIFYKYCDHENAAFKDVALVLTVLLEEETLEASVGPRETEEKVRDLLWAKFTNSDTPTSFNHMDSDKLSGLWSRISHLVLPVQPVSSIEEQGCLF
# Sequence of Epidermal growth factor receptor (Homo sapiens) (P00533 whole entry, looked up): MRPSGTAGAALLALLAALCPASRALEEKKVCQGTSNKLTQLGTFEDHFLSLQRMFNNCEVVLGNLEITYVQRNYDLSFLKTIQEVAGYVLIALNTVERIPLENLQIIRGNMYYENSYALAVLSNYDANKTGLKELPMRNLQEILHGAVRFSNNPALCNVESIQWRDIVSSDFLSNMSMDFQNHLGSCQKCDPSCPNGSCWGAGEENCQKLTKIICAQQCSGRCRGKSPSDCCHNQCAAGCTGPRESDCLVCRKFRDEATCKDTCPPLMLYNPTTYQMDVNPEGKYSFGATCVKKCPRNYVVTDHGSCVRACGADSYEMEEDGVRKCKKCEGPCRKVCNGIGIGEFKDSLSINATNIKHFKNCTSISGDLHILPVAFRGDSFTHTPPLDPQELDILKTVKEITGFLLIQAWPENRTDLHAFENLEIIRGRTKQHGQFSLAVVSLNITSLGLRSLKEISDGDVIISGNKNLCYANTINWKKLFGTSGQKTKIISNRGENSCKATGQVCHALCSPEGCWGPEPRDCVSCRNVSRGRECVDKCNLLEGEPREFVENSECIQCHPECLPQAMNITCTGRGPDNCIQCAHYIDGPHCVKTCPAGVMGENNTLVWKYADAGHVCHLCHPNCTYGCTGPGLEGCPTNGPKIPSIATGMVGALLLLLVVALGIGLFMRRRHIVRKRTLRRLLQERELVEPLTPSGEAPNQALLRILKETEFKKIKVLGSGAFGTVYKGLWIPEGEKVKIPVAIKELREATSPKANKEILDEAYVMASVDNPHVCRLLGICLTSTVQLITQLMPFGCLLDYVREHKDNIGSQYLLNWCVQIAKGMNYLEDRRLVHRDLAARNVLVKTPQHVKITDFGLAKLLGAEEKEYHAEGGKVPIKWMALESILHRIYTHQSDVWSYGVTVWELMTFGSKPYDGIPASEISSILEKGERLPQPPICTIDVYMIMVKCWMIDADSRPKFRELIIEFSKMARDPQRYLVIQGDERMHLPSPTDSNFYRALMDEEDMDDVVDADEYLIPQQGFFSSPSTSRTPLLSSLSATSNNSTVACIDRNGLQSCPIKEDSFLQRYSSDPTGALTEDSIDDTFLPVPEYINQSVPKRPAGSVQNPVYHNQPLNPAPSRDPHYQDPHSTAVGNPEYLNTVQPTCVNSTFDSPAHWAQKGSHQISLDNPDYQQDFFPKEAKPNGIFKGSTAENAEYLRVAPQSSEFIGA
# Sequence of Fibroblast growth factor 10 (Homo sapiens) (O15520 whole entry, looked up): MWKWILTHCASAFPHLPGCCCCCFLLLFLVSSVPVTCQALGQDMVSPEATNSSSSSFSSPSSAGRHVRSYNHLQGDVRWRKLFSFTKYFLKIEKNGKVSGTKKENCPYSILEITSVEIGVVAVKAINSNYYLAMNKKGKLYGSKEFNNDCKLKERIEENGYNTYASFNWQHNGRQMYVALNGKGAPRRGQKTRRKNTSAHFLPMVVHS
# Sequence of Dickkopf-related protein 1 (Homo sapiens) (O94907 whole entry, looked up): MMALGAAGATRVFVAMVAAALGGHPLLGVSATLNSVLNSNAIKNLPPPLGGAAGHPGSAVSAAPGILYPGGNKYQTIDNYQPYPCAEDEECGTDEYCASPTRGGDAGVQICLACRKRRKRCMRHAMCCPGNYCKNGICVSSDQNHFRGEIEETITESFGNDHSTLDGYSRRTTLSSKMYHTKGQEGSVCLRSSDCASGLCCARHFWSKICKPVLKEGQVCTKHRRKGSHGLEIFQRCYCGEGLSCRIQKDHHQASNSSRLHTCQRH
# Sequence of Neurogenic locus notch homolog protein 3 (Homo sapiens) (Q9UM47 whole entry, looked up): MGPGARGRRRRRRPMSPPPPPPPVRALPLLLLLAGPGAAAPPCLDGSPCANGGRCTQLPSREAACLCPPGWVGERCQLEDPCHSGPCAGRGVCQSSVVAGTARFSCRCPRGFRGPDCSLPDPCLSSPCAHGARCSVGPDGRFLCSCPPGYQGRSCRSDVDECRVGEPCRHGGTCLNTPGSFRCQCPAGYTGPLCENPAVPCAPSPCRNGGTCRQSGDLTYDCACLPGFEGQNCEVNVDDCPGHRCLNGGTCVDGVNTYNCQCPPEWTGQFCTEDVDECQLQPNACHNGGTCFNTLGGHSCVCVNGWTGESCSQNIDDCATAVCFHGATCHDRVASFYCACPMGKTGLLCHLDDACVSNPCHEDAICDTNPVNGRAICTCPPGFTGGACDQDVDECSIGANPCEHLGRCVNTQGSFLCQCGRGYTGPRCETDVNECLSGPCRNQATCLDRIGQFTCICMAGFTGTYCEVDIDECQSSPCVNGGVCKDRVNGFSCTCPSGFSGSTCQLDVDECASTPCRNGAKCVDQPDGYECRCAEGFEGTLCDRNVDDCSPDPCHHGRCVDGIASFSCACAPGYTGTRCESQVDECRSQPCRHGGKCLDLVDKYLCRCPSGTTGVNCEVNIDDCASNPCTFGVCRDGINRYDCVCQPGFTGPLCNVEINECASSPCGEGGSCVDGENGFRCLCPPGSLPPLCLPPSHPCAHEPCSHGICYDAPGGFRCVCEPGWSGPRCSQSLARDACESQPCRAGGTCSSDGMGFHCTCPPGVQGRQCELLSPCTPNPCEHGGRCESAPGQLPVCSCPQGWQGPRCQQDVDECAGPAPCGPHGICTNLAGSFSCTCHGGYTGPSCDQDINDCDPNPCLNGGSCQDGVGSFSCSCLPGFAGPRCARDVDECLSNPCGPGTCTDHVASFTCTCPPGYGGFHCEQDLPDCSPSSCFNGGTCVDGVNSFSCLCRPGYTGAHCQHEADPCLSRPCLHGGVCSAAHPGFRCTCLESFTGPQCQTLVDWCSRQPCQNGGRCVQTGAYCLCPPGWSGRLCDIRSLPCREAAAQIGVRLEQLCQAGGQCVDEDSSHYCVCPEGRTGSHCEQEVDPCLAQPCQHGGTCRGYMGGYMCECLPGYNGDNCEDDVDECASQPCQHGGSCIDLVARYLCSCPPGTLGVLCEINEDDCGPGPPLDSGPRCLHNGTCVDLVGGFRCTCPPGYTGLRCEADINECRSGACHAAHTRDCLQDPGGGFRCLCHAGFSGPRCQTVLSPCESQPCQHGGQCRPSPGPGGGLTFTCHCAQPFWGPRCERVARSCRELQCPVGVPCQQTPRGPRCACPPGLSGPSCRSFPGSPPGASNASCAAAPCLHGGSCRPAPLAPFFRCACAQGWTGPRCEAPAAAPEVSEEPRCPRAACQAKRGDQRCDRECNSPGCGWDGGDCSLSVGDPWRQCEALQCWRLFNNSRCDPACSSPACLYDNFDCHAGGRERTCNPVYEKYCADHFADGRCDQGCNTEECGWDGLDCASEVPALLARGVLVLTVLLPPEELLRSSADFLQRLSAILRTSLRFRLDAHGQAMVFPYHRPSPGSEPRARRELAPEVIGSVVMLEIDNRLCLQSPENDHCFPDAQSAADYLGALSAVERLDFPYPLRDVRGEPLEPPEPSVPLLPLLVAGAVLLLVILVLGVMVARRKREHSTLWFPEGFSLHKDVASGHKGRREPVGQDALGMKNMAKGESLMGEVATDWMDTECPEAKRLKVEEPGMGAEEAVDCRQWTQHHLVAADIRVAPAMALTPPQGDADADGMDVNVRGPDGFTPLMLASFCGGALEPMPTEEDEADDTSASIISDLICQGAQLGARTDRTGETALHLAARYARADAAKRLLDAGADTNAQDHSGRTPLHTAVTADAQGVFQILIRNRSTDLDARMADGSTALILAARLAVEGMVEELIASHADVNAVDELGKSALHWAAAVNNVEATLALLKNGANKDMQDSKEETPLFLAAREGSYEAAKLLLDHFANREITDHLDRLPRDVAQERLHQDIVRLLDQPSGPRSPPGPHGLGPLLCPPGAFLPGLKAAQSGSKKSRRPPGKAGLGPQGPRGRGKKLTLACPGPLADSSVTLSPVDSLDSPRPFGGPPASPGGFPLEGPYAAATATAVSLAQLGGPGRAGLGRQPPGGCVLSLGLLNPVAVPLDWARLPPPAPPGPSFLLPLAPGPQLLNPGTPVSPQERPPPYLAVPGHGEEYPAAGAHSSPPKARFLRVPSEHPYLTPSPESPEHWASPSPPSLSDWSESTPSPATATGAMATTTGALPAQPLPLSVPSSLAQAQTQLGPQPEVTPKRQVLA
# Sequence of Follistatin-related protein 3 (Homo sapiens) (O95633 whole entry, looked up): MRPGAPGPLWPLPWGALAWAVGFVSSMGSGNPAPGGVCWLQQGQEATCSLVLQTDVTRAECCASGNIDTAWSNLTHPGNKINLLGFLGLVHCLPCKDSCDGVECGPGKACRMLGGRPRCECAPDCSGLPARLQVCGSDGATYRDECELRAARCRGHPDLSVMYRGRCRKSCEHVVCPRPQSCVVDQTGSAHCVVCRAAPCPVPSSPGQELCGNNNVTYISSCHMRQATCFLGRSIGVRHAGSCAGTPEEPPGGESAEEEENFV
smiles,measurement,setting,value
CC(C)(C)N1CC=CC23O[C@@H]4C=CCCOC(=O)C4[C@H]2C(=O)N(CCCCCO)[C@@H]3C1=O (stereo not given in full),composite z-score,[1],0.937
same,z-score,[2],0.37 (inactive)
same,z-score,[3],0.501 (inactive)
same,z-score,[4],-0.215 (inactive)
same,composite z-score,[5],1.74
same,z-score,[6],0.261 (inactive)
same,composite z-score,[7],-0.13
same,composite z-score,[8],0.304
same,composite z-score,[9],0.0136
same,composite z-score,[10],0.0912
same,composite z-score,[11],1.87
same,composite z-score,[12],-0.399
same,composite z-score,[13],0.0199
same,z-score,[14],0.164 (inactive)
same,composite z-score,[15],-0.0123
same,composite z-score,[16],0.126
same,composite z-score,[17],-0.0688
same,composite z-score,[18],-0.361
same,composite z-score,[19],-0.236
same,composite z-score,[20],0.773
COc1ccc(-c2nc3c(c4c2C[C@H](C)OC4)CN(CCC(C)C)CC3)cc1,composite z-score,[1],1.31
same,z-score,[2],0.382 (inactive)
same,z-score,[3],-0.692 (inactive)
same,z-score,[4],0.0635 (inactive)
same,composite z-score,[5],1.5
same,z-score,[6],0.618 (inactive)
same,composite z-score,[7],-0.142
same,composite z-score,[8],0.501
same,composite z-score,[9],0.982
same,composite z-score,[10],0.167
same,composite z-score,[11],0.785
same,composite z-score,[12],-0.0348
same,composite z-score,[13],-0.514
same,z-score,[14],0.386 (inactive)
same,composite z-score,[15],1.02
same,composite z-score,[16],1.08
same,composite z-score,[17],0.472
same,composite z-score,[18],1
same,composite z-score,[19],0.388
same,composite z-score,[20],-0.296
CN1C(=O)C2C(C1=O)C1C=C(CCCO)C2C(c2ccc(CN3CCCC3)cc2)N1C (stereo not given),composite z-score,[1],-0.0446
same,z-score,[2],-0.363 (inactive)
same,z-score,[3],0.652 (inactive)
same,z-score,[4],-0.14 (inactive)
same,composite z-score,[5],-0.0999
same,z-score,[6],0.145 (inactive)
same,composite z-score,[7],-0.193
same,composite z-score,[8],-0.347
same,composite z-score,[9],-0.575
same,composite z-score,[10],-0.133
same,composite z-score,[11],-0.583
same,composite z-score,[12],-0.32
same,composite z-score,[13],-0.268
same,z-score,[14],-0.451 (inactive)
same,composite z-score,[15],-0.684
same,composite z-score,[16],-0.0315
same,composite z-score,[17],-0.576
same,composite z-score,[18],-0.186
same,composite z-score,[19],0.142
same,composite z-score,[20],0.523
CCCC=C(CCC)[C@@H](NC(=O)c1ccc(-c2ccccc2)cc1)c1ccc(C(=O)OC)cc1,composite z-score,[1],0.665
same,z-score,[2],0.806 (inactive)
same,z-score,[3],1.77 (inactive)
same,z-score,[4],1.93 (inactive)
same,composite z-score,[5],3.33
same,z-score,[6],-0.665 (inactive)
same,composite z-score,[7],0.0997
same,composite z-score,[8],0.0811
same,composite z-score,[9],1.07
same,composite z-score,[10],-0.022
same,composite z-score,[11],0.407
same,composite z-score,[12],0.245
same,composite z-score,[13],1
same,z-score,[14],-0.492 (inactive)
same,composite z-score,[15],-0.316
same,composite z-score,[16],0.472
same,composite z-score,[17],-0.237
same,composite z-score,[18],0.0286
same,composite z-score,[19],-0.673
same,composite z-score,[20],0.244
O=C1[C@H]2[C@H]3[C@H](O)[C@H](O)CC(=NOCc4ccccc4)[C@@H]3CC[C@H]2C(=O)N1Cc1ccccc1,composite z-score,[1],0.0044
same,z-score,[2],-0.132 (inactive)
same,z-score,[3],-0.176 (inactive)
same,z-score,[4],-1.41 (inactive)
same,composite z-score,[5],0.577
same,z-score,[6],0.263 (inactive)
same,composite z-score,[7],-0.21
same,composite z-score,[8],0.656
same,composite z-score,[9],0.797
same,composite z-score,[10],-0.0828
same,composite z-score,[11],-0.935
same,composite z-score,[12],-0.206
same,composite z-score,[13],-0.571
same,z-score,[14],-0.491 (inactive)
same,composite z-score,[15],0.43
same,composite z-score,[16],0.75
same,composite z-score,[17],0.453
same,composite z-score,[18],0.58
same,composite z-score,[19],0.544
same,composite z-score,[20],-0.359
CC(=O)OC[C@H]1O[C@@H](ON=C[C@@H](C)[C@H](OCc2ccccc2)C(C)C)[C@H](OC(C)=O)[C@@H](OC(C)=O)[C@@H]1OC(C)=O,composite z-score,[1],1.48
same,z-score,[2],0.475 (inactive)
same,z-score,[3],0.0572 (inactive)
same,z-score,[4],-0.17 (inactive)
same,composite z-score,[5],-1.59
same,z-score,[6],-0.057 (inactive)
same,composite z-score,[7],-0.114
same,composite z-score,[8],0.605
same,composite z-score,[9],0.751
same,composite z-score,[10],0.0359
same,composite z-score,[11],-0.0075
same,composite z-score,[12],0.129
same,composite z-score,[13],0.169
same,z-score,[14],0.14 (inactive)
same,composite z-score,[15],-0.167
same,composite z-score,[16],0.623
same,composite z-score,[17],0.338
same,composite z-score,[18],-0.39
same,composite z-score,[19],-1.22
same,composite z-score,[20],-1.82
CC(C)=CCCC(C)=CCON=C1[C@H]2CCn3c(=O)n(Cc4cc5c(cc4Cl)OCO5)c(=O)n3[C@H]2[C@H](O)[C@@H]2O[C@H]12,composite z-score,[1],-0.477
same,z-score,[2],0.175 (inactive)
same,z-score,[3],-0.105 (inactive)
same,z-score,[4],0.545 (inactive)
same,composite z-score,[5],-0.658
same,z-score,[6],-0.996 (inactive)
same,composite z-score,[7],0.0392
same,composite z-score,[8],0.482
same,composite z-score,[9],0.554
same,composite z-score,[10],0.112
same,composite z-score,[11],0.398
same,composite z-score,[12],-0.277
same,composite z-score,[13],-0.248
same,z-score,[14],-0.696 (inactive)
same,composite z-score,[15],0.427
same,composite z-score,[16],0.173
same,composite z-score,[17],0.984
same,composite z-score,[18],0.677
same,composite z-score,[19],0.472
same,composite z-score,[20],1.27
O=C1[C@H]2[C@H]3[C@H](O)[C@H](O)CC(=NO[C@@H]4O[C@H](CO)[C@@H](O)[C@H](O)[C@H]4O)[C@@H]3CC[C@H]2C(=O)N1c1ccc(F)cc1F,composite z-score,[1],-0.841
same,z-score,[2],-1.24 (inactive)
same,z-score,[3],-0.114 (inactive)
same,z-score,[4],-1.29 (inactive)
same,composite z-score,[5],0.245
same,z-score,[6],0.645 (inactive)
same,composite z-score,[7],-0.119
same,composite z-score,[8],0.575
same,composite z-score,[9],0.79
same,composite z-score,[10],-0.113
same,composite z-score,[11],0.406
same,composite z-score,[12],-0.157
same,composite z-score,[13],-0.445
same,z-score,[14],-0.244 (inactive)
same,composite z-score,[15],0.794
same,composite z-score,[16],0.703
same,composite z-score,[17],0.541
same,composite z-score,[18],0.608
same,composite z-score,[19],0.451
same,composite z-score,[20],-0.114
CCOC(=O)C[C@H]1[C@H](OC(=O)c2ccc(C(=O)c3ccccc3)cc2)[C@@H](NC(=O)c2ccc(-c3ccccc3)cc2)c2cc(OCCCO)ccc2N1C(=O)c1ccc2ccccc2n1,composite z-score,[1],1.44
same,z-score,[2],-1.05 (inactive)
same,z-score,[3],0.0048 (inactive)
same,z-score,[4],0.276 (inactive)
same,composite z-score,[5],2.29
same,z-score,[6],1.44 (inactive)
same,composite z-score,[7],-0.19
same,composite z-score,[8],0.609
same,composite z-score,[9],1
same,composite z-score,[10],-0.109
same,composite z-score,[11],1.02
same,composite z-score,[12],-0.301
same,composite z-score,[13],-0.432
same,z-score,[14],-0.784 (inactive)
same,composite z-score,[15],1.29
same,composite z-score,[16],0.838
same,composite z-score,[17],0.519
same,composite z-score,[18],0.775
same,composite z-score,[19],0.606
same,composite z-score,[20],0.23
CC(=O)O[C@H]1C2=C(C(=O)[C@@H]3O[C@@H]31)[C@H]1C(C)O[C@@H]2[C@@]23C(=O)[C@@H]4O[C@@H]4[C@@H](O)C2=CO[C@H](C)[C@@H]13 (stereo not given in full),composite z-score,[1],0.417
same,z-score,[2],0.014 (inactive)
same,z-score,[3],-0.361 (inactive)
same,z-score,[4],0.465 (inactive)
same,composite z-score,[5],-0.0273
same,z-score,[6],0.16 (inactive)
same,composite z-score,[7],-0.265
same,composite z-score,[8],-0.0408
same,composite z-score,[9],0.0275
same,composite z-score,[10],-0.0671
same,composite z-score,[11],0.452
same,composite z-score,[12],-0.475
same,composite z-score,[13],-0.62
same,z-score,[14],0.15 (inactive)
same,composite z-score,[15],0.374
same,composite z-score,[16],-0.0186
same,composite z-score,[17],0.197
same,composite z-score,[18],-0.0861
same,composite z-score,[19],0.326
same,composite z-score,[20],0.702
